Screens deposited in PubChem BioAssay by Broad Institute.
AF4-AF9 inh: blocks AF4 peptide binding to human AF9; AlphaScreen, biotin-AF4 peptide binding to FLAG-AF9; inhibition, % at 10 µM; 350,000 tested, 0.47% active;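 active = every replicate reaching a set inhibition limit, whatever the replicate mean, cut at about 25% in these data; inconclusive = mean inhibition reaches that limit but some replicates miss it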
Target sequence (P42568 whole entry, looked up): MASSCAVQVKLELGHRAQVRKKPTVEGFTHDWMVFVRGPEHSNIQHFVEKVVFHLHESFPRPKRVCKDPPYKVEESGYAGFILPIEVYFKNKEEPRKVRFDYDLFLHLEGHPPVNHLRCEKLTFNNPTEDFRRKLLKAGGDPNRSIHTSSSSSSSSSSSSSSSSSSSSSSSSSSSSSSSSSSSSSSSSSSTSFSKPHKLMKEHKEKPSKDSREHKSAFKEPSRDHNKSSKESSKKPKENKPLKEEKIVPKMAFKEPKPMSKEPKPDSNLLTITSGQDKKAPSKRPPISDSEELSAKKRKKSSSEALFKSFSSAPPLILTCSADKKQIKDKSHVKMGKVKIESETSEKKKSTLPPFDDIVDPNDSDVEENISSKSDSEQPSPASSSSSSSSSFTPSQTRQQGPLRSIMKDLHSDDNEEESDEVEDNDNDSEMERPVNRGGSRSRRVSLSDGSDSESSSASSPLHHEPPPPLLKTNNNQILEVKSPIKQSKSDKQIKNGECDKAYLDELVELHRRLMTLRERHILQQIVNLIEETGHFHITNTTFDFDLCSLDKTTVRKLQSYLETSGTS
MITF TRPM1 HTS: increases MITF-driven TRPM1 promoter luciferase signal. SK-MEL-5 TRPM1-promoter luciferase, 24 h; % of positive control, neutral wells = 0. activation, % at 12.5 µM. 300,000 tested, 0.75% active. AID 588334;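 active = mean activation of at least 80% with every replicate also reaching 80%; inconclusive = mean reaches 80% but some replicate falls short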
Wnt bcat act: Wnt/beta-catenin pathway activation. AID 743398. 300,000 tested, 1.2% active. Wnt/beta-catenin reporter cell assay, activator, plate reader. activation, % at 9.35 µM; in the data active = activation above about 30%, passing the limit was not always enough; inconclusive = no clear call, values can overlap the other calls
rRNA inh HTS: selective bacterial rRNA inhibition in E. coli | E. coli WT GFP vs humanized-ribosome RFP mutants, fluorescence, 24 h; stronger effect = lower value; DMSO median 0, no signal -100 | GFP signal change (wild-type ribosome), % (concentration not given with the values) | AID 720706 | 350,000 tested, 1.6% active;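 active = significant combined selectivity score with lowered wild-type GFP, culture density cut under 30%, mutant RFP and density less affected; inactive = any of these conditions unmet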
esBAF inh: inhibitors of esBAF chromatin remodeling in mouse ES cells; Bmi1-luciferase knock-in reporter, 24 h; 100% = twice the neutral-well signal; reporter increase, % at 12.5 µM; AID 602393; 350,000 tested, 2% active; in the data active = activation above about 40%; inconclusive = no clear call, values can overlap the other calls;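 note: a rise in the Bmi1 reporter signal indicates esBAF inhibition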
AID977621: wild-type E. coli growth inhibition versus H69 humanized strain – H69 mutant RFP, wild-type GFP, cherry-pick, dose response | shares compounds with rRNA inh HTS | fluorescence, 24 h | activity change, negative = inhibition at 50 µM | 1,900 tested, under 10 active | AID 977621;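 active = Wild-type ribosome reporter drop at least double the humanized mutant ribosome reporter drop, growth loss under a set limit; inconclusive = no clear call, values can overlap the other calls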;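 note: wild-type GFP and H69 mutant RFP strains grown together 50/50 in each well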
AID977628: growth of wild-type and h24-humanized E. coli strains – h24 mutant RFP vs wild-type GFP, cherry-pick, dose response | shares compounds with rRNA inh HTS | E. coli WT GFP strain growth, fluorescence, 24 h | activity change, negative = inhibition at 50 µM | 1,900 tested, under 10 active | AID 977628;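 active = compound lowering the normal-ribosome reporter at least twice as much as the humanized-ribosome reporter, growth loss under a set limit; inconclusive = no clear call, values can overlap the other calls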;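 note: wild-type GFP and h24 humanized RFP strains co-cultured 1 to 1 per well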
Hits are given with their value; n = inactive; u = inconclusive; x = not tested or not shown. Compounds with a hit are over-represented: about 3.7% of the library has one in this group of screens.

SMILES	AF4-AF9 inh	MITF TRPM1 HTS	Wnt bcat act	rRNA inh HTS	esBAF inh	AID977621	AID977628
CN1C(=O)c2cc(NC(=O)Nc3ccccc3F)ccc2OC[C@H]2O[C@H](CC(=O)NCCc3ccncc3)CC[C@@H]21	n	x	x	n	n	x	x
CN1c2ccc(-c3cccc(F)c3)cc2[C@@H]2[C@@H](CCN2C(=O)C2CC2)[C@H]1CO	n	x	x	n	n	x	x
Cc1ccc2nc(-c3ccc(Cl)cc3)c(Cc3ccccc3C(F)(F)F)n2c1	n	x	n	-16	50	n	n
CCCCN1C(=O)C(CC(=O)NCCCCc2ccccc2)CC(C(=O)N2CCOCC2)=C1C (stereo not given)	n	x	n	n	n	x	x
O=C1CCCN1c1ccc([N+](=O)[O-])cc1	n	x	n	-4.0	n	u	u
COc1ccc(C(=O)Nc2ccc3ccccc3n2)c(OC)c1OC	n	n	n	n	n	x	x
O=C1N2c3ccccc3CCc3cccc(c32)C1(O)C(F)(F)F (stereo not given)	n	n	n	-17	n	n	x
O=S(=O)(Cc1ccc(Cl)cc1)N1CCN(Cc2ccc3c(c2)OCO3)CC1	n	n	n	-20	n	n	u
C[C@@H]1CN(C)C(=O)Cc2ccccc2O[C@H]1CN(C)S(C)(=O)=O	x	x	x	n	x	x	x
Cc1ccc2oc(C(=O)N(C)Cc3ccc(C)o3)c(C)c2c1	n	n	n	-30	n	n	n
O=C(c1ccccc1)N(Cc1ccccc1)c1ccccn1	x	n	n	x	n	x	x
COc1ccc(-n2c(COc3cccc(C)c3)n[nH]c2=S)cc1	n	x	n	-20	n	n	n
O=C(Nc1nc(-c2ccccn2)cs1)c1cc(Cl)ccc1[N+](=O)[O-]	n	n	n	n	x	x	x
CCCc1nc2cc(C)c(Br)c(C)n2c1CC1CCCCC1	n	x	n	-20	x	x	n
CCN(CC)C(=O)c1cnn(-c2ccccc2)c1NC(=O)c1ccco1	n	n	n	n	n	x	x
C[C@H](C(=O)NCc1ccccc1)C(=O)c1ccccc1	n	n	n	n	n	x	x
CO[C@H](CN(C)S(=O)(=O)c1ccccc1)[C@H](C)CN(Cc1ccccc1Cl)[C@H](C)CO	n	x	x	n	n	x	x
Fc1ccc(-c2nc3ccc(Cl)cn3c2Cc2cccc(Cl)c2)cc1	n	x	n	-21	n	n	n
COc1ccc(NS(=O)(=O)c2cccc3ccccc23)cc1	n	x	n	-39	x	n	x
Cc1nn(S(=O)(=O)c2ccc(Cl)cc2)c(C)c1Sc1ccc([N+](=O)[O-])cc1	n	n	n	-28	x	n	x
CCCn1nnc(NC(=S)NC(=O)CC)n1	x	n	n	x	x	x	x
COc1cccc(C#Cc2ccc([C@H]3[C@H](CO)N4C(=O)CN(C(=O)c5ccncc5)C[C@@H]34)cc2)c1	n	x	x	n	x	x	x
CCc1cccc(NC(=O)c2ccc3c(=O)n4c(nc3c2)CCCCC4)c1	n	n	n	-19	n	n	n
CCC1(CC)NC(=O)N(CC(=O)N2N=C(c3ccc(Cl)cc3)CC2c2ccco2)C1=O (stereo not given)	n	n	n	-25	n	n	u
O=C(Nc1nnc(-c2ccncc2)o1)C1CCCCC1	n	n	n	n	x	x	x
CC(C)(C)c1ccc(S(=O)(=O)NCc2ccc(C(=O)NCc3ccccn3)cc2)cc1	n	n	n	-26	x	n	n
CC1CCC(C(C)C)C(OC(=O)COC(=O)c2ccc(=O)[nH]c2)C1 (stereo not given)	x	n	n	x	n	x	x
Cc1ccc(Cc2nc(-c3cccnc3)no2)cc1	n	n	n	n	n	x	x
CN1CCN(C(=S)c2ccc(-c3cc(Cl)ccc3Cl)o2)CC1	u	n	n	n	x	x	x
